Experimental data: PubChem BioAssay (NCATS)
Where “and” joins values, the source holds several entries; their conditions need not be identical. Equal entries are not always repeated. Values without a mark were called inactive. Results filed as inconclusive are left out. Entries that show only a call come without a potency. Calls of active or inactive are those of the source. Unless noted, calls follow the shape of the dose curve; as a rule, active = well fitted curve in the direction sought with a large enough effect; inconclusive = small, poorly fitted or top-dose-only effect, or another doubt; inactive = no such curve, though single readings can be large; an effect the other way counts as inactive or inconclusive.

Key:
[1] = qHTS assay for environmental chemicals that activate the Aryl hydrocarbon Receptor (AhR) signaling pathway (AID 651777); settings: 1A2-DRE human hepatoma cells, luciferase, 24 h; activation: stronger effect = higher value; also: nearly all actives have a fitted effect of over 15% in size; also: potency is read from the fitted curve at half-maximal effect
Summary of the method: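 Quantitative HTS in stably transfected human liver-derived cells whose luciferase gene sits downstream of the CYP1A2 promoter and dioxin response element. After 24 hr exposure at 37 C, One-Glo luminescence was measured.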

[2] = molecular target: Peroxisome proliferator-activated receptor alpha (Homo sapiens) (UniProt Q07869); test: qHTS assay for small molecule agonists of the peroxisome proliferator-activated receptor alpha (PPARalpha) signaling pathway (AID 651778); settings: PathHunter PPARalpha complementation, chemiluminescence, 6 h; stronger effect = higher value
Chain of Peroxisome proliferator-activated receptor alpha (Homo sapiens) (Q07869 whole entry, looked up): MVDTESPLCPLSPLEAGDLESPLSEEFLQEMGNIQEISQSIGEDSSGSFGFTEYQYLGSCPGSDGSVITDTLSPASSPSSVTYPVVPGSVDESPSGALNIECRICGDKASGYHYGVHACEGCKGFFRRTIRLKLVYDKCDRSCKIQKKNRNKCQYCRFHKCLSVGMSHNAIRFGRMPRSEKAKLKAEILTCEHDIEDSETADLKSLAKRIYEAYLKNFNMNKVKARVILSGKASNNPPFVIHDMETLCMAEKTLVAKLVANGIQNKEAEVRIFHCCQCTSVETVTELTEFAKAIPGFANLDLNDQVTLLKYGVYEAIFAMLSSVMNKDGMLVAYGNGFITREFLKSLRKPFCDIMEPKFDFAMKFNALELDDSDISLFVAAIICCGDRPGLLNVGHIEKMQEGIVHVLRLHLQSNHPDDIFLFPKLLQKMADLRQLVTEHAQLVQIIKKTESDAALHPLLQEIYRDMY
Summary of the method: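 Chemiluminescence from complemented enzyme reported PPARalpha activation in cells after 6 hr of compound treatment at 37 C. The detection reagent was incubated for 60 min at room temperature, and compounds were scored as agonists.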

[3] = qHTS assay for small molecule agonists of the antioxidant response element (ARE) signaling pathway measured by Nrf2-dependant transcriptional activity (AID 720636; active = well fitted curve in the direction sought with a large enough effect in the repeat runs; an effect the other way counts as inactive or inconclusive)
Summary of the method: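 Quantitative HTS format in HepG2 cells stably expressing an ARE-luciferase reporter; 16 hr compound treatment at 37 C, luciferase signal detected with ONE-Glo.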

[4] = qHTS assay for small molecule antagonists of the retinoid-related orphan receptor gamma (ROR-gamma) signaling pathway - cell viability counter screen (AID 720652; active = well fitted curve in the direction sought with a large enough effect in the repeat runs; an effect the other way counts as inactive or inconclusive;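 also: compound exposure lasted 16 hr before ATP read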; also: potency is read from the fitted curve at half-maximal effect)
Summary of the method: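 Cytotoxicity is quantified via intracellular ATP (CellTiter-Glo luminescence) in doxycycline-induced CHO ROR response element-luciferase reporter cells treated with compound for 16 hr at 37 C, 5% CO2.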

[5] = qHTS assay for small molecule agonists of the antioxidant response element (ARE) signaling pathway measured by Nrf2-dependant transcriptional activity - cell viability counter screen (AID 720653; active = well fitted curve in the direction sought with a large enough effect in the repeat runs; an effect the other way counts as inactive or inconclusive); settings: ARE-bla HepG2 viability, CellTiter-Glo ATP luminescence, 16 h; stronger effect = lower value
Summary of the method: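 Cytotoxicity counter screen: intracellular ATP quantified by CellTiter-Glo luminescence in the same ARE-bla HepG2 plates, after 16 h compound exposure and a 2 h beta-lactamase substrate step.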

[6] = qHTS assay for cell viability of HEK293 cells (AID 743288); settings: ATP luminescence (CellTiter-Glo), 18 h, stronger effect = lower value; also: nearly all actives have a fitted effect of over 50% in size
Summary of the method: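 Parental HEK293 cells, 2,000 per well, preincubated at least 5 h at 37 C, then exposed to compounds in DMSO for 18 h at 37 C. Viability by CellTiter-Glo ATP luminescence after 30 min at room temperature.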

[7] = qHTS assay for cell viability of the p53RE-bla HCT-116 cell line (AID 743292); also: nearly all actives have a fitted effect of over 55% in size; also: potency is read from the fitted curve at half-maximal effect
Summary of the method: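 Viability of compound-treated p53RE-bla HCT-116 cells is taken from ATP-dependent luciferase luminescence. Treatment lasts 16 h at 37 C after a 5 h settling period; detection follows 30 min at room temperature.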

[8] = molecular target: Nuclear receptor subfamily 1 group I member 2 (Rattus norvegicus) (UniProt Q9R1A7); test: qHTS assay for small molecule activators of the rat pregnane X receptor (rPXR) signaling pathway (AID 651751; call rule not given here); settings: rPXR reporter cells, luciferase (One-Glo), 24 h
Chain of Nuclear receptor subfamily 1 group I member 2 (Rattus norvegicus) (Q9R1A7 whole entry, looked up): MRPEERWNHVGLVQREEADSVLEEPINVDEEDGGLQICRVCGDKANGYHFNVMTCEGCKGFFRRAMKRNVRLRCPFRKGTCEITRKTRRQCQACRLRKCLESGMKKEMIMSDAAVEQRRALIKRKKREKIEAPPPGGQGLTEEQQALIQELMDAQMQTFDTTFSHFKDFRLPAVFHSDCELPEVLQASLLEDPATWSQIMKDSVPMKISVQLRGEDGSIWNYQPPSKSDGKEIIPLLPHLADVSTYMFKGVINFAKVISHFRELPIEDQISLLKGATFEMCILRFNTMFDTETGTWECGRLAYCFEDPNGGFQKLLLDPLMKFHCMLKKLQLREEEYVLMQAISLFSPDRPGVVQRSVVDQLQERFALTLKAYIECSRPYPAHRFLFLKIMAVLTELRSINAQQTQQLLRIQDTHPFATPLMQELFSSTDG

[9] = qHTS assay for small molecule activators of the human pregnane X receptor (PXR) signaling pathway (AID 720659; call rule not given here)
[10] = molecular target: Tumor necrosis factor (Homo sapiens) (UniProt P01375); test: qHTS assay to identify small molecules that stimulate Tumor Necrosis Factor-alpha (TNF-alpha) secretion (AID 651757; active = well fitted curve in the direction sought with a large enough effect in the signal ratio; the % refers to the signal ratio)
Chain of Tumor necrosis factor (Homo sapiens) (P01375 whole entry, looked up): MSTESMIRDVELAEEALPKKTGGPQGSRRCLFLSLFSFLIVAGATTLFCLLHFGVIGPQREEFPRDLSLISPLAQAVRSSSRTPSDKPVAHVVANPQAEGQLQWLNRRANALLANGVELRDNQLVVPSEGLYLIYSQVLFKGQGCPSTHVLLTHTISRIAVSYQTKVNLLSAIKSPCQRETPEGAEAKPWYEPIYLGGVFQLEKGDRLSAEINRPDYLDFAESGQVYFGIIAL
Summary of the method: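 Secreted TNF-alpha from compound-treated THP-1 cells (17 hrs, 37 C) was quantified with a homogeneous time-resolved fluorescence antibody assay.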

[11] = molecular target: Nuclear receptor ROR-gamma (Homo sapiens) (UniProt P51449); test: qHTS assay for small molecule antagonists of the retinoid-related orphan receptor gamma (ROR-gamma) signaling pathway (AID 651802); also: nearly all actives have a fitted effect of over 60% in size; also: potency is read from the fitted curve at half-maximal effect
Chain of Nuclear receptor ROR-gamma (Homo sapiens) (P51449 whole entry, looked up): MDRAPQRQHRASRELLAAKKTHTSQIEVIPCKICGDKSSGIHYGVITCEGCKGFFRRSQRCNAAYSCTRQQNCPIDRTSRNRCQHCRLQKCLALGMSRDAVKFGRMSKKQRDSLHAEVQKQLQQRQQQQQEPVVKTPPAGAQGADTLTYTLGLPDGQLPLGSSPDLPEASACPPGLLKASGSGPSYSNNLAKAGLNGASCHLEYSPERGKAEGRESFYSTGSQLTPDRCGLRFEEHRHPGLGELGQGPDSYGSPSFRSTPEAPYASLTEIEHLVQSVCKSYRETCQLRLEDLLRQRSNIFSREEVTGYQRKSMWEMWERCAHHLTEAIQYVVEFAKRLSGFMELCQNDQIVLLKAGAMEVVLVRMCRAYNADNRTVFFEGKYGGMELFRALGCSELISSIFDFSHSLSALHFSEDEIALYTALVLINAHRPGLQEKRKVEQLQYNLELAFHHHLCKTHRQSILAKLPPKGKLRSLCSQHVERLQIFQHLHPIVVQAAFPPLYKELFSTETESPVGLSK
Summary of the method: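 Antagonism is scored as a fall in luminescence from a RORE-luciferase reporter in CHO cells expressing ROR under a TET-inducible promoter, measured 16hr after doxycycline induction in the presence of compound.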

[12] = qHTS assay for small molecule disruptors of the mitochondrial membrane potential - 1 hr assay (AID 651754; calls by dose curve; also: nearly all actives have a fitted effect of over 35% in size; also: potency is read from the fitted curve at half-maximal effect)
Summary of the method: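 Steps: seed HepG2 cells and let attach overnight; pin-transfer compound or vehicle; incubate 1 hr at 37C; add Mito-MPS dye for 30 min; read two-channel fluorescence for monomer and aggregate forms.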

[13] = qHTS assay for small molecule disruptors of the mitochondrial membrane potential - 5 hr assay (AID 651755; calls by dose curve; also: nearly all actives have a fitted effect of over 40% in size)
Summary of the method: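 HepG2, 2,000 cells/well, overnight attach; cpd or DMSO 5 hr, 37C/5% CO2; Mito-MPS 30 min 37C; fluor 490/535 + 540/590 nm.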

[14] = qHTS assay to identify small molecules that stimulate interleukin-8 (IL-8) secretion (AID 651758; active = well fitted activation curve with a large enough effect in the signal ratio; the % refers to the signal ratio; also: potency is read from the fitted curve at half-maximal effect)
Summary of the method: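 Secreted IL-8 measured by TR-FRET sandwich (cryptate and XL665 antibodies) from THP-1 cells exposed to compound overnight (16 hrs, 37 C).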

Compound	activation [1]	max response [2]	outcome [3]	Potency [4]	max response [5]	max response [6]	Potency [7]	max response [8]	outcome [9]	Potency [10]	Potency [11]	Potency [12]	Potency [13]	Potency [1]	Potency [14]
Cc1c(N)cccc1N	6.39%	0.845%	inactive	inactive	1.04%	6.3%	inactive	3.73%	inactive						
Nc1ccc(Cl)cc1[N+](=O)[O-]	1.69%	-2.8%	inactive			-4.72%		1.08%	inactive						
COC(=O)CCCC(=O)OC		-1.53%	inactive	inactive	4.37%			1.21%	inactive	inactive	inactive				
Nc1nc(-c2ccccc2)cs1		22.8%		inactive	4.04%	0.545%	inactive			inactive		inactive	inactive	35.5 µM (active)	
Clc1ccc(Cl)c(Cl)c1Cl	0.208% and -1.37%	-7.17% and 0.0854%	inactive	inactive	13.5% and -3.85%	5.4% and -1.16%	inactive	-5.98% and -1.32%	inactive	inactive	inactive				
Nc1cccc2c(=O)[nH][nH]c(=O)c12	0.365%	0.513%	inactive		4.98%	0.895%					inactive	inactive	inactive		
CC#N	0.208%	-2.21%	inactive	inactive	-0.353%	-9.36%	inactive		inactive	inactive		inactive	inactive		inactive
COc1ccc(N)c(OC)c1	3.03%	4.7%	inactive	inactive		1.67%	inactive				inactive	37.6 µM (active)			
O=Cc1c(Cl)cccc1Cl	1.15%	25.1%	inactive	inactive	11.9%	-9.95%	inactive	8%		inactive	16.8 µM (active)				
CC(N)CN (configuration not stated)	-0.27%		inactive	inactive	0.44%	-8.09%	inactive	5.77%	inactive	inactive					inactive
CCOC(=O)OCC	0.303%	3.76%	inactive	inactive	2.96%	1.3%	inactive	-3.24%	inactive	inactive					inactive
CC(=C/C=C/C(C)=C/C=C/C=C(C)/C=C/C=C(C)/C=C/C(=O)O)/C=C/C(=O)O	2.66%	2.34%	inactive	inactive	-9.67%	-2.36%	inactive	9.17%	inactive	inactive	inactive				
C=CCCCCCCC=C	0.475%	4.13%	inactive	inactive	5.83%	3%	inactive			inactive	inactive	inactive	inactive		
CCC(C)O (configuration not stated)		0.282%	inactive	inactive	-9.02%	5.18%	inactive				inactive	inactive	inactive		inactive
C/C(C=O)=C/c1ccccc1	-1.35%	-3.84%	inactive	inactive	-7.12%	5.25%	inactive	2.25%	inactive	inactive	inactive				
CC=O	1.11%	-2.4%	inactive	inactive	5.19%		inactive	-4.58%	inactive	inactive	inactive				inactive
O=[N+]([O-])c1ccc2nc[nH]c2c1		-4.28%	inactive	inactive	-5.47%	3.84%	inactive	-0.905%	inactive		inactive				inactive
Cc1ccc2nc(-c3ccc(N)cc3)sc2c1S(=O)(=O)O		2.42%		inactive	-24.5%	-7.88%	inactive							39.8 µM (active)	
CCC(C)=O	-0.131%	-7.5%	inactive	inactive	-4.32%	4.69%	inactive	4.73%	inactive		inactive				inactive
C1CCOC1	0.0348%			inactive	5.55%		inactive	2.84%	inactive	inactive					

Compound	activation [1]	max response [2]	outcome [3]	Potency [4]	max response [5]	max response [6]	Potency [7]	max response [8]	outcome [9]	Potency [10]	Potency [11]	Potency [12]	Potency [13]	Potency [1]	Potency [14]
CC1=C(/C=C/C(C)=C/C=C/C(C)=C\C=O)C(C)(C)CCC1	6.53%			26.6 µM (active)		-22%	44.7 µM (active)			inactive		inactive	inactive		0.422 µM (active)
Cc1cscn1	1.08%	-1.32%	inactive	inactive	0.707%		inactive	0.103%	inactive	inactive					
CC(C)(C)c1ccc(OCC2CO2)cc1 (configuration not stated)	8.83%	-5.01%	inactive	inactive	4.81%	3.48%	inactive			inactive	inactive	inactive	inactive		
C=CCCCC	0.475%	-2.42%	inactive	inactive	-4.9%	3.02%	inactive	0.496%	inactive	inactive	inactive				
O=C(O)c1ccc(CO)o1	-0.734%	15%		inactive	-10.4%	11.8%			inactive	inactive	inactive	inactive	inactive		
Nc1ccc([N+](=O)[O-])c(N)c1	1.41%	-0.849%	inactive	inactive	-4.59%		inactive	1.18%	inactive	inactive	inactive				inactive
Clc1cc(Cl)cc(Cl)c1	2.15%	0.786%	inactive	inactive	-5.36%	-3.91%	inactive		inactive	inactive		inactive	inactive		inactive
COc1ccc(N=[N+]([O-])c2ccc(OC)cc2)cc1		-3.57%			-28.6%	-5.78%	inactive					inactive	inactive	1.12 µM (active)	
O=C(O)CN(CC(=O)O)CC(=O)O		0.802% and -1.95% and -0.798%	inactive	inactive	-26.1% and -5.78% and 9.03%	8.87% and -10.3% and 10.6%	inactive		inactive	inactive	inactive				
C=C(C)C1CC=C(C)C(OC(C)=O)C1 (configuration not stated)	0.261%	-3.58%		inactive	1.71%	1.89%	inactive		inactive	inactive	inactive	inactive	inactive		inactive
Oc1cccc(Nc2ccccc2)c1	4.89%	-0.0901%	inactive	inactive	-2.76%	2.73%	inactive	5.07%	inactive		inactive				
O=c1[nH][nH]c(=O)c2cc([N+](=O)[O-])ccc12	1.03%	-4.9%	inactive	inactive	5.62%			-1.39%	inactive	inactive	inactive				
OCCO	0.215%	-4.04%	inactive	inactive	-3.22%	-10.8%	inactive			inactive		inactive	inactive		
Nc1cccc(O)c1	2.45%	0.244%		inactive	-0.321%		inactive	-3.29%	inactive	inactive	inactive				
Cc1ccc(S(=O)(=O)NC2CCCCC2)cc1	-0.456%	-1.4%	inactive		1.13%	-5.72%	inactive			inactive		inactive	inactive		inactive
CCC(=O)/C=C/C1C(C)=CCCC1(C)C (configuration not stated)	-0.103%	0.561%	inactive		0.358%	0.395%	inactive			inactive	inactive	inactive	inactive		inactive
C[C@@H]1CC2(OC3C[C@@]4(C)C5=CC[C@H]6C(C)(C)C(O[C@@H]7OC[C@@H](O)[C@H](O)[C@H]7O)CC[C@@]67C[C@@]57CC[C@]4(C)C31)OC(O)C1(C)OC21 (some centres not stated)	-0.875%	8.86%	inactive			-9.95%	inactive		inactive		21.1 µM (active)	inactive	inactive		inactive
CCOc1cc(OCC)c(C(C)=O)cc1OCC	3.71%	0.501%	inactive	inactive		0.327%	inactive			inactive	inactive	inactive	inactive		inactive
O=Nc1ccc(NO)cc1	6.63%	-1.48%	inactive		2.71%	-9.92%		-3.74%	inactive						
